From PubChem BioAssay
Several values for one entry are separate records, joined by “and”; a condition that tells them apart may be missing. Equal entries are not always repeated. Values without a mark were called inactive. For part of these data: Measured potencies and affinities stand elsewhere. Activity calls are given as the source filed them. Unless noted, the rule behind the calls is not given here.

Tests used:
[1] = antimalarial activity against Dd2 strain (AID 2302;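 active = growth inhibition above 50% at the single 2 µM test dose, taken to imply half-maximal potency below 2 µM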;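 note: 0% = DMSO untreated growth and 100% = chloroquine plus artemisinin killed control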); settings: P. falciparum Dd2 in RBCs, LDH growth readout, 72 h; at 2 µM; stronger effect = higher value
[2] = HepG2 cytotoxicity, primary screen, cytotoxicity control for P. falciparum antimalarial project, cell-based, ATP luminescence (AID 2303;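 active = inhibition above 50%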;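 note: 0% = DMSO wells and 100% = digitonin-killed cells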); settings: HepG2 viability, 24-48 h, at 10 µM, stronger effect = higher value
[3] = target: L-lactate dehydrogenase (Plasmodium falciparum (isolate CDC / Honduras)) (UniProt Q27743); assay: PfLDH activity inhibition – cell lysate, 3D7 strain, counter-screen for P. falciparum growth inhibition project (AID 2304);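 note: 0% = vehicle and 100% = reference inhibitor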; settings: P. falciparum 3D7 crude extract, LDH APAD/NBT absorbance; at 2 µM; stronger effect = higher value
Sequence of L-lactate dehydrogenase (Plasmodium falciparum (isolate CDC / Honduras)) (Q27743 whole entry, looked up): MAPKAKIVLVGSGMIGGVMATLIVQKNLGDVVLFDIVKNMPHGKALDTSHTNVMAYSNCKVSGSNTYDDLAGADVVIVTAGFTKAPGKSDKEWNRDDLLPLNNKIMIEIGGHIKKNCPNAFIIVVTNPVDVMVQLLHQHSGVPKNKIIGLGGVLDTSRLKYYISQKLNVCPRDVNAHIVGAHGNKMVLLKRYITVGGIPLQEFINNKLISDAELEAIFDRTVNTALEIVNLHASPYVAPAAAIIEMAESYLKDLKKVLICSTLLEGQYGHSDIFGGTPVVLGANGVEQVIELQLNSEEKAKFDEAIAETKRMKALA

[4] = inhibition of 3D7 malaria parasite growth – strain 3D7 (AID 2306);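 note: 0% = DMSO wells and 100% = chloroquine plus artemisinin control wells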; settings: P. falciparum 3D7 erythrocytic growth, LDH absorbance, 72 h; at 2 µM; stronger effect = higher value
[5] = target: Calcium-dependent protein kinase 1 (Plasmodium falciparum (isolate 3D7)) (UniProt P62344); assay: PfCDPK1 kinase inhibitors, biochemical, TCAMS library (AID 1159585; cut-off not given, nearly all actives have IC50 up to about 0.98 µM;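 note: inhibitors leave more ATP so luminescence rises with inhibition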); settings: recombinant PfCDPK1, Kinase-Glo ATP depletion luminescence
Sequence of Calcium-dependent protein kinase 1 (Plasmodium falciparum (isolate 3D7)) (P62344 whole entry, looked up): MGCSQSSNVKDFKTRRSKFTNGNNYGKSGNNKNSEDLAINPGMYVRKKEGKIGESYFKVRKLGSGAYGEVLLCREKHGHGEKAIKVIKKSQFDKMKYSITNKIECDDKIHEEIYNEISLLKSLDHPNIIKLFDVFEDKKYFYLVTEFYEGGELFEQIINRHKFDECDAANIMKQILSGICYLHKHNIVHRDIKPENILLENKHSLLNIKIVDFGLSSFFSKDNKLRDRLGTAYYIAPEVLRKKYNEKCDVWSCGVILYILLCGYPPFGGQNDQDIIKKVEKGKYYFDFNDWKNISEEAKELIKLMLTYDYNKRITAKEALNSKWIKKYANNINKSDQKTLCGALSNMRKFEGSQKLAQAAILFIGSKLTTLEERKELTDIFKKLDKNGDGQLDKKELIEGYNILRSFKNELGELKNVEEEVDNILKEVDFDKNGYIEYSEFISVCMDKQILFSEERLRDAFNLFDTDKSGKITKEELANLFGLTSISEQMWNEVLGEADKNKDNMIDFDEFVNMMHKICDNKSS

[6] = target: Plasmodium falciparum protein kinase 6 (PK6, PF3D7_1337100) (UniProt Q8IDW1); assay: PfPK6 kinase inhibitors, biochemical, TCAMS library (AID 1159586); settings: recombinant PfPK6, Kinase-Glo ATP depletion luminescence
Sequence of Plasmodium falciparum protein kinase 6 (PK6, PF3D7_1337100) (Q8IDW1 1-305): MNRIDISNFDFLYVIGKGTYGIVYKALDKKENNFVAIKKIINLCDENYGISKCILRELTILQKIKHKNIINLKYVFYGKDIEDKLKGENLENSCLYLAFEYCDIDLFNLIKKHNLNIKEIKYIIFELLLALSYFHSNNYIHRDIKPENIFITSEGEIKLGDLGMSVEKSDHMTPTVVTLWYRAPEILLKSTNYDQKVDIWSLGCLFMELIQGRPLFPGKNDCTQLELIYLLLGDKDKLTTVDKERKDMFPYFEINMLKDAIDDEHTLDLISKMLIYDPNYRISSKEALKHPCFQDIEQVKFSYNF

[7] = target: Protein kinase 7 (PK7), Plasmodium falciparum 3D7 (PF3D7_0213400) (UniProt Q7YTF7); assay: inhibition of Plasmodium PK7 catalytic activity – biochemical, TCAMS antimalarial set, Kinase-Glo luminescence (AID 1159587); settings: recombinant PfPK7, Kinase-Glo ATP depletion luminescence
Sequence of Protein kinase 7 (PK7), Plasmodium falciparum 3D7 (PF3D7_0213400) (Q7YTF7 1-343): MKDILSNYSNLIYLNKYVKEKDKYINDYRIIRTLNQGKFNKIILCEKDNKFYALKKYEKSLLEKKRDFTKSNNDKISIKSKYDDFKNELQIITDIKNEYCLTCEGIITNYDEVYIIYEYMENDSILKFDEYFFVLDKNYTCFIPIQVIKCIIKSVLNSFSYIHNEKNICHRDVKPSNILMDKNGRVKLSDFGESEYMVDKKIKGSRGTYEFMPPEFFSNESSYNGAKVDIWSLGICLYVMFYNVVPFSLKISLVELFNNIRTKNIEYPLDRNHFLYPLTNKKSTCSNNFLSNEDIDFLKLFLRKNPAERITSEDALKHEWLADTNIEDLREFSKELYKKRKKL

[8] = target: Calcium-dependent protein kinase 4 (Plasmodium falciparum (isolate 3D7)) (UniProt Q8IBS5); assay: PfCDPK4 kinase inhibitors, biochemical, TCAMS library (AID 1159588; cut-off not given, nearly all actives have IC50 up to about 0.91 µM); settings: recombinant PfCDPK4, Kinase-Glo ATP depletion luminescence
Sequence of Calcium-dependent protein kinase 4 (Plasmodium falciparum (isolate 3D7)) (Q8IBS5 whole entry, looked up): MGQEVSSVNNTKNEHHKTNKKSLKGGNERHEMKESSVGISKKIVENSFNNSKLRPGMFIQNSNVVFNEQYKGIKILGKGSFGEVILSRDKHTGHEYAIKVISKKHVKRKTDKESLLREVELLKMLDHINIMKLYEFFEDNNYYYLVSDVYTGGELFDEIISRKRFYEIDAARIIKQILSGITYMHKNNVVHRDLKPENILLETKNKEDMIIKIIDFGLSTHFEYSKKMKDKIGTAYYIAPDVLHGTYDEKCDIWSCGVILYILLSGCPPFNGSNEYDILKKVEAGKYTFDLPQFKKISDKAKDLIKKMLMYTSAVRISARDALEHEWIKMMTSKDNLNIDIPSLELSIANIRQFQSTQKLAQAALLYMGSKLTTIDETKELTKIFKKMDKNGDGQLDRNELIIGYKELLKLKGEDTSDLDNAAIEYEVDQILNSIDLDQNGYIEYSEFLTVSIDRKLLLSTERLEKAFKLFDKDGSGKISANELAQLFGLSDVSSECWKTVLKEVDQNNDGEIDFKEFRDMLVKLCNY

| SMILES | growth inhibition [1] | inhibition [2] | inhibition [3] | growth inhibition [4] | outcome [5] | outcome [6] | outcome [7] | outcome [8] |
| --- | --- | --- | --- | --- | --- | --- | --- | --- |
| COc1ccc(C=CC(=O)N2CCC(CN3CCC(c4c[nH]c5ccccc45)CC3)CC2)cc1OC | 4% | 20% | 0% | 94% (active) | inactive | inactive | inactive | inactive |
| CCCCCc1cc(O)c2c(c1)OC(C)(C)c1ccncc1-2 | 57% (active) | -5% | -1% | 99% (active) | inactive | inactive | inactive | inactive |
| CCCc1ccc2c(c1O)CCC(N(CCC)CCC)C2 (configuration not stated) | 23% | -3% | 3% | 90% (active) | inactive | inactive | inactive | inactive |
| CCOc1ccc(Br)cc1/C=C/C(=O)Nc1ccc2c(c1)[C@@H]1CC[C@H]2N1C | 26% | 60% (active) | -2% | 89% (active) | inactive | inactive | inactive | inactive |
| O=C(/C=C/c1ccc(Cl)c(Cl)c1)NCc1ccc(CN2CCC(c3c[nH]c4ccccc34)CC2)cc1 | 86% (active) | 59% (active) | -2% | 101% (active) | inactive | inactive | inactive | inactive |
| COCCNCc1ccc(-c2cccc(CN(C(=O)CCC3CCCC3)C3CCN(Cc4ccccc4)CC3)c2)cc1 | 86% (active) | 50% (active) | -2% | 91% (active) | inactive | inactive | inactive | inactive |
| COc1cc(C=CC(=O)NC2CCC(CN3CCC(c4c[nH]c5ccccc45)CC3)CC2)cc(OC)c1 (configuration not stated) | 90% (active) | 38% | -9% | 101% (active) | inactive | inactive | inactive | inactive |
| COc1cc(NC(=O)c2nn(CCCN3CCC4(CC3)C(=O)NCN4c3ccccc3)cc2-c2ccc(Cl)c(Cl)c2)cc(OC)c1OC | 75% (active) | -4% | 1% | 97% (active) | inactive | inactive | inactive | inactive |
| CCCCCCCc1cc(=O)c2ccccc2[nH]1 | 94% (active) | 5% | 1% | 96% (active) | inactive | inactive | inactive | inactive |
| CCOC(=O)CCCN1C(=O)CN=C(c2ccccc2)c2cc(Cl)ccc21 | 47% | 54% (active) | -8% | 97% (active) | inactive | inactive | inactive | inactive |
| CN1C(=O)OC[C@@H]1Cc1ccc2[nH]cc(C3=CCN(Cc4ccccc4)CC3)c2c1 | 66% (active) | 4% | -9% | 86% (active) | inactive | inactive | inactive | inactive |
| CC[C@H]1CN2CCc3cc(OC)c(OC)cc3[C@@H]2C[C@@H]1C[C@H]1NCCc2c1cc(OC)c(O)c2I | 101% (active) | 54% (active) | -4% | 101% (active) | inactive | inactive | inactive | inactive |
| Cc1[nH]c2ccc(O)cc2c1C1CCN(CC2CCN(C(=O)/C=C/c3ccc(Cl)c(Cl)c3)CC2)CC1 | 99% (active) | 23% | -13% | 99% (active) | inactive | inactive | inactive | inactive |
| Oc1cccc(C2CCCN(Cc3cccc4cc[nH]c34)C2)c1 (configuration not stated) | 82% (active) | 16% | -2% | 101% (active) | inactive | inactive | inactive | inactive |
| CC[C@H]1CN2CC[C@@H]1C[C@H]2[C@H](O)c1cc(N2CCC(c3ccccc3)CC2)nc2ccc(OC)cc12 | 98% (active) | 45% | -5% | 99% (active) | inactive | inactive | inactive | inactive |
| CC(=O)Nc1ccc(CN2CCC(N(C)c3cc(NC(=O)c4ccc(F)cc4)ccn3)CC2)cc1 | 5% | 0% | -1% | 95% (active) | inactive | inactive | inactive | inactive |
| CC[C@H]1CN2CC[C@@H]1C[C@H]2[C@H](O)c1cc(N2CCCC(C)(C)C2)nc2ccc(OC)cc12 | 72% (active) | 25% | 3% | 101% (active) | inactive | inactive | inactive | inactive |
| O=C(/C=C/C=C/c1ccccc1)NC1CCC(CN2CCC(c3c[nH]c4ccccc34)CC2)CC1 (configuration not stated) | 66% (active) | 49% | 7% | 100% (active) | inactive | inactive | inactive | inactive |
| CC(C)CNCc1ccc(-c2cccc(CN(C(=O)NC3CCCCC3)C3CCN(Cc4ccccc4)CC3)c2)cc1 | 88% (active) | 20% | 2% | 98% (active) | inactive | inactive | inactive | inactive |
| CNCCN(C)C(=O)Oc1c(Br)c(C)nc(C)c1-c1ccc(Oc2ccc(OC(F)(F)F)cc2)cc1 | 98% (active) | 19% | 2% | 98% (active) | inactive | inactive | inactive | inactive |
| COc1cc(C=CC(=O)N2CCC(CN3CCC(c4c[nH]c5ccccc45)CC3)CC2)ccc1O | 25% | 11% | -3% | 82% (active) | inactive | inactive | inactive | inactive |
| O=C(CCc1ccc(Cl)cc1Cl)NC1CCC(CN2CCC(c3c[nH]c4ccccc34)CC2)CC1 (configuration not stated) | 4% and 45% | 33% and 44% | -4% and 2% | 97% (active) and 100% (active) | inactive | inactive | inactive | inactive |
| CCCCCCc1cc(O)c2c3c(c(=O)oc2c1)CCN(C)C3 | 66% (active) | -6% | 4% | 99% (active) | inactive | inactive | inactive | inactive |
| COc1ccc(NC(=S)NC(NC(=O)CF)C(Cl)(Cl)Cl)cc1[N+](=O)[O-] (configuration not stated) | -4% | 66% (active) | 0% | 97% (active) | inactive | inactive | inactive | inactive |
